Screens deposited in PubChem by National Center for Advancing Translational Sciences (NCATS).
This is a sample that favours compounds with a hit; in the whole collection about 2.5% have one here.
WRN inhibitor = qHTS for Inhibitors of WRN Helicase | WRN helicase unwinding, fluorescent forked duplex, kinetic | AID 651768, 2012 | Bifunctional 3'-5' exonuclease/ATP-dependent helicase WRN (Homo sapiens), Q14191 | 0.46% of 360,000 active | Potency, µM (top dose mostly 114 µM), for inactives: top-dose activity change, negative = inhibition, usual class: inhibitors; note: % is set by controls: 0 for no effect and ±100 for the full control effect; nearly all actives have a fitted effect of over 55% in size
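WRN at 20 nM final preincubated with compound 15 min at room temperature; reaction started with 100 nM fluorophore/quencher forked duplex oligonucleotide and 2 mM ATP final. Unwinding followed kinetically by red fluorescence (ex 525, em 598 nm).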
Pol eta inh = qHTS for Inhibitors of Polymerase Eta; DNA polymerase eta (Homo sapiens), Q9Y253; recombinant Pol eta, fluorescent DNA replication assay; Potency, µM (doses to about 114 µM), for inactives: at the highest dose activity change, negative = inhibition, usual class: inhibitors; 1.2% of 390,000 active; AID 588591, 2011; note: % is set by controls: 0 for no effect and ±100 for the full control effect
Target sequence (Q9Y253 whole entry, looked up): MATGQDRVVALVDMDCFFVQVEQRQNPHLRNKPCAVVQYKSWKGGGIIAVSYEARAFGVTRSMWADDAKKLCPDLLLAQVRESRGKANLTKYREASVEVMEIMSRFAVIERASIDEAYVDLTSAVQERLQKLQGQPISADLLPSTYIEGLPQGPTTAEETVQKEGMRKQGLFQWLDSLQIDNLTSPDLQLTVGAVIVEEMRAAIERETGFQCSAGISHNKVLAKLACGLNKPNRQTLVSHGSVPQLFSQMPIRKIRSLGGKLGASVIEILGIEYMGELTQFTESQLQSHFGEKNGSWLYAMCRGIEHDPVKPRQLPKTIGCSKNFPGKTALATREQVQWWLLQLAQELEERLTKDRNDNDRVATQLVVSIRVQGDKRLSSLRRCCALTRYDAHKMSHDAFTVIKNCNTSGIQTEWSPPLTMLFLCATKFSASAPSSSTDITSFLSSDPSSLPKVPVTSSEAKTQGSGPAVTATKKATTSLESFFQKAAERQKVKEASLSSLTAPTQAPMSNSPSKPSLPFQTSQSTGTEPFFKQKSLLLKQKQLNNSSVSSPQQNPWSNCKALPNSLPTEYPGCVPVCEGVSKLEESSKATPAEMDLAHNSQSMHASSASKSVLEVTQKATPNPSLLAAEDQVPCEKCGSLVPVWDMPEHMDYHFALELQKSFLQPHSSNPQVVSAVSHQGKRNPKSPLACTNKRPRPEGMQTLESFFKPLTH
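Pol eta at 10 nM preincubated with compounds 15 min at room temperature; reaction started with fluorescent substrate (50 nM final) and read kinetically at 0 and 10 min.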
L3MBTL1 inh = qHTS Assay for the Inhibitors of L3MBTL1 | Lethal(3)malignant brain tumor-like protein 1 (Homo sapiens), Q9Y468 | AlphaScreen L3MBTL1–H3K9me1 peptide binding | Potency, µM (doses to about 57.1 µM), without a hit: at the highest dose activity, negative = inhibition, hits mostly inhibitors | 0.66% of 230,000 active | AID 485360, 2010; note: % is set by controls: 0 for no effect and ±100 for the full control effect; nearly all actives have a fitted effect of over 60% in size
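First, the protein-peptide complex forms for 30 min at room temperature (L3MBTL1 50 nM, biotinylated H3K9me1 peptide 75 nM). Next, compounds are pin-transferred and incubated 30 min. Finally, AlphaScreen beads are added and read after 30 min.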
POLK inh = qHTS for Inhibitors of Polymerase Kappa. purified Pol kappa, fluorescent DNA synthesis assay, 10 min. AID 588579, 2011. 0.53% of 400,000 active. DNA polymerase kappa (Homo sapiens), Q9UBT6. Potency, µM (doses to about 107 µM), for inactives: top-dose activity, negative = inhibition, hits mostly inhibitors; note: % is set by controls: 0 for no effect and ±100 for the full control effect
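Kinetic fluorescence screen: compound preincubated 15 min RT with 10 nM enzyme; 50 nM substrate (final) initiates; reads at 0/10 min.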
Pol beta inh = qHTS Assay for Inhibitors of DNA Polymerase Beta. Pol beta primer extension/strand displacement, fluorescence kinetic. Potency, µM (top dose mostly 114 µM), inactives show at the top dose activity change, negative = inhibition, hits mostly inhibitors. 1.3% of 340,000 active; note: % is set by controls: 0 for no effect and ±100 for the full control effect
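Enzyme-only controls used 10 nM Pol beta; buffer lacking enzyme served as negative control. Compound preincubated 15 min, then 50 nM substrate added; 0 and 10 min reads at room temperature.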
Pol iota inh = qHTS for Inhibitors of Polymerase Iota. Pol iota fluorescent replication assay, 10 min. 1% of 390,000 active. Potency, µM (top dose mostly 115 µM), inactives show at the highest dose activity, negative = inhibition, usual class: inhibitors. AID 588590, 2011
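Fluorescent replication assay read twice, at 0 min and 10 min after adding 50 nM (final) substrate. Enzyme (10 nM) and compounds were first incubated 15 min at room temperature; enzyme-free buffer wells were negative controls.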
* = called active by the depositor; ? = inconclusive; · = no result shown; [ ] = dose if it differs, or a comment. Calls come from the whole dose curve; as a rule, active = well fitted curve in the direction sought with a large enough effect; inconclusive = small, poorly fitted or top-dose-only effect, or another doubt; inactive = no such curve, though single readings can be large; an effect the other way counts as inactive or inconclusive. Potency is the fitted concentration of half-maximal effect.

SMILES	WRN inhibitor	Pol eta inh	L3MBTL1 inh	POLK inh	Pol beta inh	Pol iota inh
COC(=O)C(C(C)=O)C1=C/C(=N\S(=O)(=O)c2ccc(C)cc2)c2ccccc2C1=O (stereo not drawn)	-17.8%	-10.9%	·	-9.6%	-1.7%	34.4%
C=Cc1ccc(CN2CCCN(Cc3ccc(F)cc3)S2(=O)=O)cc1	-4.0%	?	·	3.3%	-0.2%	8.0%
Nc1cc2c3c(cccc3c1)C(=O)N(CCN1CCCC1)C2=O	6.9%[11.6 µM]	1.9%	12.2%	-39.9%	25.1µM*	35.5µM*
Cc1nnsc1S(=O)c1ccc(Cl)cc1 (stereo not drawn)	0.1%	-2.9%	·	-14.6%	11.7%	-25.9%
CCCCC[C@H](O)C/C=C1/C(=O)C=C[C@@H]1C/C=C\CCCC(=O)O	·	·	·	-4.8%[19.4 µM]	·	·
CCc1ccc(S(=O)(=O)/N=C2\C=C(NS(=O)(=O)c3ccccc3)C(=O)c3ccccc32)cc1	-11.6%	89.1µM*	·	-27.2%	?	?
COc1ccccc1NS(=O)(=O)c1ccc(C(=O)NCC(c2ccco2)N(C)C)cc1 (stereo not drawn)	6.4%	-1.8%	-3.3%	-1.1%	·	14.4%
Oc1ccc(CNc2cccc(F)c2F)c2cccnc12	·	·	25.1µM*	·	·	·
COc1ccc(N)c2c1C(=O)c1ccccc1C2=O	20µM*	-19.9%	-26.3%	?	?	?
Cn1c(Cn2nnc3ccccc32)nnc1SCC(=O)N1CCc2ccccc21	0.0%[57.1 µM]	-5.8%	-6.5%	-3.8%	5.5%	-6.8%
COc1ccc2[nH]c3nc(SCC(=O)Nc4cccc(NC(C)=O)c4)nnc3c2c1	-11.0%[11.6 µM]	0.2%	1.5%	-19.8%	35.5µM*	?
O=C(O)CC1Sc2ccccc2NC1=O (stereo not drawn)	-1.0%	-10.4%	13.3%	-2.7%	66.3%	2.2%
O=C(COC(=O)c1cc(F)cc(F)c1)NCCCc1ccccc1	9.2%	-5.8%	·	0.0%	8.3%	25.2%
CCS(=O)(=O)c1cccc(C(=O)Nc2ccc(-c3nc4ccccc4s3)c(O)c2)c1	·	?	·	-4.6%[60.1 µM]	20µM*	?
COc1cc(Cl)c(C)cc1NC(=O)CCc1c(C)nc2cc(-c3cccc(F)c3)nn2c1C	·	1.8%	·	-18.2%	?	-14.1%
O=C(N/N=C/c1ccc(O)c(O)c1)c1ccc(CSc2cccc3cccnc23)cc1	?	3.55µM*	·	?	3.16µM*	?
Cc1ccc(S(=O)(=O)Nc2ccc(O)c3ccccc23)c(C)c1	50.1µM*	-6.4%	·	-16.0%	-18.9%	?
COc1ccccc1CNC(=O)CCNS(=O)(=O)c1ccc2[nH]c(=O)oc2c1	-4.2%[11.6 µM]	79.4µM*	·	-23.7%	?	-20.6%
CC(=O)[C@]1(O)Cc2c(O)c3c(c(O)c2[C@@H](O[C@H]2C[C@H](N)[C@H](O)[C@H](C)O2)C1)C(=O)c1c(O)cccc1C3=O	·	·	·	10µM*	·	·
Cn1c(=O)c2c(ncn2CC(=O)NCc2cccnc2)n(C)c1=O	-0.4%	4.7%	2.2%	-3.8%	10.3%	1.9%
Cc1ccc(-n2c(O)c(/C=N/Nc3ccc(S(=O)(=O)N4CCOCC4)cc3[N+](=O)[O-])c3ccccc3c2=O)c(C)c1	-34.7%[57.1 µM]	44.7µM*	?	-16.1%	79.4µM*	?
CC1CCN(C2=C(NS(=O)(=O)c3ccccc3)C(=O)c3ccccc3C2=O)CC1	-12.3%	-15.1%	11.2µM*	-19.1%	?	?
O=C1C=CC(=O)N1N(c1ccccc1)c1ccccc1	35.5µM*	-3.6%	-0.2%	-11.5%	18.8%	13.3%
Cc1ccc(OCc2cc(C(=O)NCc3cc(F)ccc3C)no2)cn1	-2.7%	-3.5%	·	0.9%	5.7%	7.4%
Cc1ccc(C)c(S(=O)(=O)NCCCn2ccnc2)c1	7.9%	?	-3.6%	-2.7%	11.7%	108.4%
SMILES	WRN inhibitor	Pol eta inh	L3MBTL1 inh	POLK inh	Pol beta inh	Pol iota inh
O=C1CC(c2ccc3c(c2)OCO3)c2cc(O)ccc2O1 (stereo not drawn)	·	·	·	31.6µM*	·	·
CCOc1ccccc1C=NNC(=O)C1CC1	8.9%	-3.0%	·	-2.9%	·	36.4%
CC(C)NC(=O)COC(=O)/C=C/c1ccco1	-7.9%[57.1 µM]	?	-23.8%	-31.8%	39.8µM*	79.4µM*
N#CC1=C(S)N(c2ccccc2)C(c2ccc(-c3cc(Cl)ccc3Cl)o2)NC1=O (stereo not drawn)	-17.6%	5.8%	-13.4%	-8.9%	31.6µM*	-26.6%
CCc1ccc(N=C2NC(=O)/C(=C/c3cc(OC)c(O)c(OC)c3)S2)cc1	-28.8%	-25.3%	-4.7%	-11.5%	?	0.5%
CCOC(=O)C1=C(c2ccccc2)N=c2s/c(=C\c3ccco3)c(=O)n2C1c1cccs1 (stereo not drawn)	?	79.4µM*	22.3%	?	10µM*	20µM*
O=C(O)CN1C(=O)/C(=C\c2ccccc2OCc2ccccc2)SC1=S	-7.7%	79.4µM*	·	·	·	·
O=C(O)c1cccc(N/N=C/c2cn(-c3ccccc3)nc2-c2cccs2)c1	?	79.4µM*	-27.4%	-17.6%	?	61.0%
O=C(C1=C(O)C(=O)N(Cc2ccco2)C1c1cccnc1)c1cc2ccccc2o1 (stereo not drawn)	-31.5%	?	·	-23.1%	6.5%	?
Cc1cccc(-c2nc(CS(=O)CC(=O)NCc3ccco3)c(C)o2)c1 (stereo not drawn)	4.8%	-14.5%	·	4.2%	13.3%	21.1%
COc1ccc(-n2c(O)c(/C=N/NS(=O)(=O)c3cc(C)ccc3C)c3ccccc3c2=O)cc1OC	79.4µM*	?	-13.1%	?	?	?
CC(C)=C1C(=O)NN(c2ccc(C)c(Cl)c2)C1=O	-29.8%	-6.9%	-20.3%	?	?	79.4µM*
Cn1nc(-c2ccc(OCC(=O)Nc3cccc(C(F)(F)F)c3)cc2)c2ccccc2c1=O	·	79.4µM*	·	-6.2%	?	11.6%
O=C(N/N=C/c1cccn1-c1ccc(O)cc1)c1cccc2ccccc12	1.8%	2.2%	·	-5.8%	4.6%	7.2%
Cc1cc(C)n2nc(C(=O)OCC(=O)NCc3ccc(F)cc3)nc2n1	-1.7%	3.2%	3.0%	2.7%	·	9.4%
COc1cc(NC(=O)c2ccco2)c(OC)cc1NC(=O)c1cc(OC)c(OC)c(OC)c1	3.0%	-12.4%	-1.4%	-0.1%	39.8µM*	13.2%
CC(Oc1ccccc1)C(=O)N1CCC2(CC1)Oc1ccc(F)cc1C(=O)C21CC(c2cccnc2)=NO1 (stereo not drawn)	-9.4%	-6.1%	·	9.1%	·	?
